Measured values as given in PubChem BioAssay (NCI).
Compounds without any hit were thinned out: in the full panel of roughly 83,000, 20% have a hit.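 Compound tested at a single concentration for 48 hours in 96-well plates; a percent growth value below 10 was scored as active.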 Unmarked numbers belong to inactive results. Activity calls are given as the source filed them.

Key:
Experiment in all cases: NCI-60 one-dose screen, 48 h (100 = growth as untreated, 0 = no growth, -100 = all killed)
Conditions in all cases: 10 µM unless noted
[1] = tested on: SK-MEL-2 melanoma
[2] = tested on: EKVX NSCLC
[3] = tested on: SN12C renal
[4] = tested on: UO-31 renal
[5] = tested on: TK-10 renal
[6] = tested on: ACHN renal
[7] = tested on: CAKI-1 renal
[8] = tested on: A498 renal
[9] = tested on: CCRF-CEM leukemia
[10] = tested on: MOLT-4 leukemia
[11] = tested on: RPMI-8226 leukemia
[12] = tested on: OVCAR-8 ovarian
[13] = tested on: OVCAR-5 ovarian
[14] = tested on: OVCAR-4 ovarian
[15] = tested on: SK-OV-3 ovarian
[16] = tested on: IGROV1 ovarian
[17] = tested on: OVCAR-3 ovarian
[18] = tested on: NCI/ADR-RES ovarian
[19] = tested on: SR leukemia
[20] = tested on: HS 578T breast

Compound | growth [1] | growth [2] | growth [3] | growth [4] | growth [5] | growth [6] | growth [7] | growth [8] | growth [9] | growth [10] | growth [11] | growth [12] | growth [13] | growth [14] | growth [15] | growth [16] | growth [17] | growth [18] | growth [19] | growth [20]
CN(C)c1cnccn1 | 85.4% | 104% | 88.6% | 84.2% | 145% | 87.1% | 95.6% | 95.7% | 60.6% | 93.7% | 65.2% | 92.5% | 114% | 82.3% | 90.9% | 91.1% | 104% | 88.6% | – | –
COc1ccc(/C(C)=C(\c2ccc(Cl)cc2)c2ccc(OCCN3CCCCCC3)cc2)cc1F | 74.5% | 57.7% | 57.4% | 32.4% | 81.7% | 64.5% | 22.6% | 77.6% | 36.2% | – | -9.96% (active) | 63.7% | 58.9% | 36% | 71.5% | 56.8% | 54.9% | 65.7% | -12.6% (active) | 44.1%
c1ccc2c(c1)ncn2-c1nc2ccccc2n2c1nc1ccccc12 | 104% | 61.8% | 85.9% | 48% | 79.6% | 63.1% | 62.3% | 82.4% | 80.6% | 80.3% | 81.7% | 80.5% | 81% | 67.9% | – | 51.4% | 89.6% | 87% | – | 83.8%
CCCCCCN(CCCCCC)CC(O)c1cccc2ccc(Cl)cc12 (configuration not stated) | 46.6% | 77.2% | 72.8% | 47.9% | 79.2% | 50.8% | 25.3% | 67.3% | 67.6% | 37.8% | 31.2% | 93.8% | 69.3% | 70% | – | 40.8% | 63.2% | 66.9% | – | 61.2%
C=C(C)[C@@H]1CC[C@]2(CNCCO)CC[C@]3(C)[C@H](CC[C@@H]4[C@@]5(C)CCC(N)[C@@](C)(CO)[C@@H]5CC[C@]43C)[C@@H]12 (some centres not stated) | -19% (active) | 40% | -11.4% (active) | 66.1% | -47.4% (active) | 54.4% | 71.2% | 78.1% | -38.7% (active) | – | -45.1% (active) | 10.7% | 63.8% | 46.2% | 75% | 61.6% | -43.4% (active) | 83% | – | 60.9%
CCN(CC)N=Nc1nn(C(=O)Nc2ccc(Cc3ccccc3)cc2)c2ccc(Cl)cc12 | 72.9% | 47.5% | 83.1% | 65.6% | 83.5% | 28.1% | 65.9% | 87.9% | 62.5% | – | 57.1% | 69.3% | 87.7% | 75.7% | 92.2% | 88% | 87.6% | 82.1% | – | 91.5%
C=C(C)[C@@H]1CC[C@]2(CO)CC[C@]3(C)[C@H](CC[C@@H]4[C@@]5(C)C=C(C#N)C(=O)C(C)(C)[C@@H]5CC[C@]43C)[C@@H]12 | 30.1% | 15.4% | 8.07% (active) | -8.85% (active) | 36.2% | 12% | 22.8% | -0.306% (active) | 2.24% (active) | – | -20.9% (active) | 22.2% | 36.3% | 26.9% | 37.9% | 24.1% | -49.2% (active) | 13.1% | – | 29.3%
c1ccc2[nH]c(SSc3nc4ncncc4[nH]3)nc2c1 | 57.2% | 67.5% | 42.3% | 31.6% | 30% | 32.2% | -46.4% (active) | 61.7% | 24.7% | – | 14.6% | 23% | 44.6% | 33.9% | 24.1% | 43.5% | 22.9% | 26.2% | 32.8% | 59.7%
C[C@H]1[C@H]2C3=CC[C@@H]4[C@@]5(C)C/C(=C/c6ccncc6)C(=O)C(C)(C)[C@@H]5CC[C@@]4(C)[C@]3(C)CC[C@@]2(C(=O)N2CCN(C)CC2)CC[C@@H]1C | 96.3% | 78.3% | 78.9% | 62.4% | 86.1% | 91% | 75.1% | 93.9% | 64.7% | – | 50.2% | 76.7% | 86.7% | 73.6% | 82.9% | 84% | 76.3% | 80.6% | – | 70%
CCCCOc1ccc(NC(=O)n2nc(N=NN(C)C)c3ccc(Cl)cc32)cc1 | 97.6% | 102% | 93.5% | 65.7% | 126% | 93.8% | 90.7% | 100% | 88.9% | – | 92.7% | 105% | 103% | 96.6% | 86% | 82.8% | 104% | 98.3% | – | 93.6%
COc1ccc(OC)c(/C=C2\COc3ccc(O)cc3C2=O)c1 | 100% | 103% | 84.1% | 86.6% | 97% | 78.9% | 95.7% | 100% | 5.83% (active) | – | – | 100% | 98.7% | 117% | 102% | 97.9% | 102% | 100% | 11.8% | 95.6%
CCCc1nc2ccccn2c1Nc1ccc(C(=O)NO)cc1 | 92.1% | 100% | 86.5% | 83.3% | 94.7% | 91.8% | 88.8% | 87.3% | 74.2% | – | 76.3% | 78% | 93.7% | 91.1% | 80.9% | 111% | 99.1% | 84.6% | – | 94.6%
CN(C)CN1CCN(c2ccc3nc(-c4ccc5nc(-c6ccc(C(F)(F)F)cc6)[nH]c5c4)[nH]c3c2)CC1 | 52% | 79% | 64.4% | 131% | 130% | 79.3% | 73.6% | – | 38.6% | 44.2% | 19.1% | 53% | 114% | -4.77% (active) | – | 78.7% | 89.7% | 97.9% | 17.7% | 52.8%
O=C(/C=C/C12c3ccccc3C(c3ccccc31)C1C(=O)N(c3ccc(Cl)cc3)C(=O)C12)c1ccccn1 (configuration not stated) | -19.2% (active) | -34.8% (active) | -44.8% (active) | -98.5% (active) | -33.4% (active) | -35.4% (active) | -9.86% (active) | – | 13.1% | 20% | 3.98% (active) | 21.1% | -43.3% (active) | -6.96% (active) | – | -36.6% (active) | -71.6% (active) | 8.16% (active) | 13.6% | 13.9%
Cn1cc(-c2ccc3nc(-c4ccc(CC(=O)Nc5cc(C(C)(C)C)no5)cc4)cnc3c2)cn1 | 22.2% [30 µM] | 26.1% [30 µM] | 3.38% [30 µM] (active) | 7.7% [30 µM] (active) | 63.5% [30 µM] | 5.16% [30 µM] (active) | 6.29% [30 µM] (active) | – | 45.9% [30 µM] | 22.1% [30 µM] | – | 31.5% [30 µM] | 44.8% [30 µM] | 28.7% [30 µM] | 11.2% [30 µM] | -2.97% [30 µM] (active) | 29.6% [30 µM] | 19.8% [30 µM] | 15.2% [30 µM] | 21.9% [30 µM]
